Data taken from PubChem BioAssay AID1159580 (chemical genetic matrix, 2015).
“And” between values parts separate entries of the source, which are not always exact repeats. Equal values may be shown once. In all, about 5,500 compounds went through this assay and about 2,000 (36%) were called active. Another 18% or so got no clear call; they are omitted. Rule as the data show it: active = normalized growth mostly below about 0.91 (no sharp cut-off); inconclusive = no clear call, values can overlap the other calls; inactive = mostly above about 0.92. This is one part of the list.

Assay: chemical genetic growth profiling, strain panel (AID 1159580);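 also: tested at 20 µM; growth read once vehicle control cultures reached saturation at 30 °C; 1 = growth at the plate median or of vehicle wells; lower values mean less growth of the strain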
Conditions: S. cerevisiae deletion strains, growth OD
[1] = locus YAL013W, strain DEP1, hits give low values
[2] = locus YBR229C, strain ROT2, hits give low values
[3] = locus YDL101C, strain DUN1, hits give low values
[4] = locus YDR150W, strain NUM1, hits give low values
[5] = locus YEL061C, strain CIN8, hits give low values
[6] = locus YGR078C, strain PAC10, hits give low values
[7] = locus YHR030C, strain SLT2, hits give low values
[8] = locus YHR087W, strain rtc3, hits give low values
[9] = locus YJR043C, strain POL32, hits give low values
[10] = locus YJR075W, strain HOC1, hits give low values
[11] = locus YLR039C, strain RIC1, hits give low values
[12] = locus YLR058C, strain SHM2 (second series), hits give low values
[13] = locus YLR085C, strain ARP6, hits give low values
[14] = locus YLR262C, strain YPT6, hits give low values
[15] = locus YML094W, strain GIM5, hits give low values
[16] = locus YMR219W, strain ESC1, hits give low values
[17] = locus YMR263W, strain SAP30, hits give low values
[18] = locus YNL153C, strain GIM3, hits give low values
[19] = locus YNL298W, strain CLA4 (second series), hits give low values
[20] = locus YNL322C, strain KRE1, hits give low values
[21] = locus YNR030W, strain Alg12, hits give low values
[22] = locus YOL006C, strain TOP1, hits give low values
[23] = locus YPL055C, strain LGE1, hits give low values
[24] = locus YPL241C, strain CIN2, hits give low values
[25] = locus YPR135W, strain CTF4, hits give low values
[26] = locus YAL040C, strain CLN3, hits give low values
[27] = locus YCL061C, strain MRC1 (second series), hits give low values
[28] = locus YER002W, strain NOP16, hits give low values
[29] = locus YHR079C, strain IRE1, hits give low values
[30] = locus YJL095W, strain BCK1, hits give low values
[31] = locus YJR066W, strain TOR1, hits give low values
[32] = locus YLR113W, strain HOG1, hits give low values
[33] = locus YNL175C, strain NOP13, hits give low values
[34] = locus YNL183C, strain NPR1, hits give low values
[35] = locus YNL197C, strain WHI3, hits give low values
[36] = locus YNL224C, strain SQS1, hits give low values
[37] = locus YOR083W, strain WHI5 (second series), hits give low values
[38] = locus YOR231W, strain MKK1, hits give low values
[39] = locus YPL256C, strain CLN2, hits give low values
[40] = locus YAR019C, strain CDC15, hits give low values
[41] = locus YBL105C, strain PKC1, hits give low values
[42] = locus YBR135W, strain CKS1, hits give low values
[43] = locus YBR136W, strain MEC1, hits give low values
[44] = locus YBR160W, strain CDC28, hits give low values
[45] = locus YDL017W, strain CDC7, hits give low values
[46] = locus YDL028C, strain MPS1, hits give low values
[47] = locus YDL108W, strain KIN28, hits give low values
[48] = locus YDL132W, strain cdc53, hits give low values
[49] = locus YDL214C, strain PRR2, hits give low values
[50] = locus YDR052C, strain DBF4, hits give low values
[51] = locus YDR054C, strain cdc34, hits give low values
[52] = locus YDR226W, strain ADK1, hits give low values
[53] = locus YDR477W, strain SNF1, hits give low values
[54] = locus YER123W, strain YCK3, hits give low values
[55] = locus YER133W, strain GLC7, hits give low values
[56] = locus YFL009W, strain cdc4, hits give low values
[57] = locus YFL029C, strain CAK1, hits give low values
[58] = locus YFR003C, strain YPI1, hits give low values
[59] = locus YFR019W, strain FAB1, hits give low values
[60] = locus YFR028C, strain CDC14, hits give low values
[61] = locus YGR040W, strain KSS1, hits give low values
[62] = locus YGR052W, strain FMP48, hits give low values
[63] = locus YGR092W, strain DBF2, hits give low values
[64] = locus YHR082C, strain KSP1, hits give low values
[65] = locus YHR205W, strain SCH9, hits give low values
[66] = locus YIL147C, strain SLN1, hits give low values
[67] = locus YJL128C, strain PBS2, hits give low values
[68] = locus YJL157C, strain FAR1, hits give low values
[69] = locus YJR016C, strain ILV3, hits give low values
[70] = locus YJR066W, strain TOR1 (second series), hits give low values
[71] = locus YKL048C, strain ELM1, hits give low values
[72] = locus YKL067W, strain YNK1, hits give low values
[73] = locus YKL101W, strain HSL1, hits give low values
[74] = locus YKL193C, strain SDS22, hits give low values
[75] = locus YKL203C, strain TOR2, hits give low values
[76] = locus YLR133W, strain CKI1, hits give low values
[77] = locus YLR403W, strain SFP1, hits give low values
[78] = locus YML070W, strain DAK1, hits give low values
[79] = locus YMR001C, strain CDC5, hits give low values
[80] = locus YMR205C, strain PFK2 (second series), hits give low values
[81] = locus YMR277W, strain FCP1, hits give low values
[82] = locus YNL006W, strain LST8, hits give low values
[83] = locus YNL020C, strain ARK1, hits give low values
[84] = locus YNL161W, strain CBK1, hits give low values
[85] = locus YNL207W, strain RIO2, hits give low values
[86] = locus YNL222W, strain SSU72, hits give low values
[87] = locus YNL307C, strain MCK1 (second series), hits give low values
[88] = locus YOL078W, strain AVO1, hits give low values
[89] = locus YOL136C, strain PFK27, hits give low values
[90] = locus YOR061W, strain CKA2, hits give low values
[91] = locus YOR119C, strain RIO1, hits give low values
[92] = locus YOR329C, strain SCD5, hits give low values
[93] = locus YPL031C, strain PHO85, hits give low values
[94] = locus YPL153C, strain RAD53, hits give low values
[95] = locus YPL204W, strain HRR25, hits give low values
[96] = locus YPL209C, strain IPL1, hits give low values
[97] = locus YPR025C, strain CCL1, hits give low values
[98] = locus YPR106W, strain ISR1, hits give low values
[99] = locus YPR111W, strain DBF20, hits give low values
[100] = strain NNK1, hits give low values
[101] = strain TSCII, hits give low values

Measured: normalized growth

CC1CN=C(NC2CCCCC2)S1 (stereo not given)
inactive: [1] 0.987 | [2] 1 | [3] 0.977 | locus YDL134C, strain PPH21, hits give low values 1.01 | [4] 0.947 | [5] 1.01 | [6] 0.998 | [7] 0.997 | [8] 1.02 | locus YJL187C, strain SWE1, hits give low values 1.01 | [9] 0.982 | [10] 0.998 | [11] 1.05 | [12] 0.988 | [13] 1.02 | [14] 1.04 | [15] 1 | [16] 1.01 | [17] 0.93 | [18] 1.01 | [19] 1.02 | [20] 0.99 | [21] 1 | [22] 1.01 | [23] 0.874 | [24] 1.01 | [25] 1.01

C[N+]1(C)C2CCC1CC(OC(=O)C(CO)c1ccccc1)C2 (stereo not given)
inactive: [26] 1.04 and 1.01 | [27] 1 | locus YDR363W, strain ESC2, hits give low values 0.993 | [28] 1 and 0.996 | [6] 1.02 | [7] 0.972 | [29] 0.976 | [30] 1 | [31] 0.917 | [10] 1 | [32] 0.989 | locus YNL128W, strain TEP1, hits give low values 1.01 | [18] 1.01 | [33] 1.01 | [34] 0.929 | [35] 1.02 and 1.01 | [36] 1.01 and 0.997 | [20] 1.03 and 1.02 | [37] 1.02 | [38] 0.968 | [39] 0.957

COC(=O)C(Cc1c[nH]c2ccccc12)NC(=O)c1c(Cl)cccc1Cl (stereo not given)
inactive: [1] 1 | [2] 0.992 | [3] 0.993 | [4] 0.993 | [5] 1.01 | [6] 0.994 | [7] 0.97 | [8] 0.985 | [9] 1 | [10] 0.994 | [11] 0.996 | [12] 1.01 | [13] 0.981 | [14] 1 | [15] 1 | [16] 1 | [17] 0.994 | locus YMR307W, strain GAS1, hits give low values 0.915 | [18] 0.993 | [19] 1 | [20] 0.99 | [21] 0.999 | [22] 0.937 | [23] 0.988 | [24] 0.999 | [25] 0.963

CC(C)c1cccc(C(C)C)c1OC(=O)NC(=O)c1c(Cl)cccc1Cl
inactive: [40] 0.98 | [41] 0.984 | [42] 0.983 | [43] 0.989 | [44] 0.985 | [45] 0.985 | [46] 0.989 | [3] 0.971 | [47] 0.985 | [48] 0.985 | [49] 0.974 | [50] 0.978 | [51] 0.977 | [52] 0.975 | [53] 0.982 | [54] 0.942 | [55] 0.983 | [56] 0.99 | [57] 0.979 | [58] 0.982 | [59] 0.969 | [60] 0.988 | [61] 0.979 | [62] 1.01 | [63] 0.992 | [7] 0.966 | [29] 0.911 | [64] 1.04 | [65] 0.945 | [66] 0.988 | [30] 0.956 | [67] 0.928 | [68] 0.957 | [69] 0.985 | [70] 0.945 | [31] 1.03 | [71] 0.986 | [72] 0.966 | [73] 0.956 | [74] 0.99 | [75] 1.01 | [32] 0.866 | [76] 0.96 | [77] 0.962 | [78] 0.972 | [79] 0.986 | [80] 0.98 | [81] 0.986 | [82] 0.982 | [83] 0.957 | [84] 0.976 | [34] 0.979 | [85] 0.98 | [86] 0.987 | [87] 0.958 | [88] 0.985 | [89] 0.945 | [90] 0.972 | [91] 1.04 | [38] 0.945 | [92] 0.971 | [93] 0.954 | [94] 0.984 | [95] 0.943 | [96] 0.991 | [39] 0.919 | [97] 0.982 | [98] 0.978 | [99] 0.96 | [100] 0.962 | [101] 0.978

COc1cc(C2SCCS2)cc(Br)c1OC(=O)NC(=O)c1c(Cl)cccc1Cl
active: [7] 1.15 [resistant]
inactive: [40] 0.965 | [41] 0.955 | [42] 0.968 | [43] 0.954 | [44] 0.956 | [45] 0.958 | [46] 0.962 | [3] 0.952 | [47] 0.953 | [48] 0.962 | [49] 0.953 | [50] 0.966 | [51] 0.955 | [52] 0.937 | [53] 0.939 | [54] 0.936 | [55] 0.936 | [56] 0.956 | [57] 0.974 | [58] 0.948 | [59] 0.966 | [60] 0.968 | [61] 0.936 | [62] 0.988 | [63] 0.919 | [29] 0.985 | [64] 1.06 | [65] 0.987 | [66] 0.963 | [30] 0.958 | [67] 0.916 | [68] 0.909 | [69] 0.966 | [70] 0.926 | [31] 1.02 | [71] 0.951 | [72] 0.943 | [73] 0.957 | [74] 0.974 | [75] 0.974 | [32] 1 | [76] 0.942 | [77] 0.905 | [78] 0.962 | [79] 0.962 | [80] 0.954 | [81] 0.966 | [82] 0.967 | [83] 0.942 | [84] 0.951 | [34] 0.997 | [85] 0.964 | [86] 0.975 | [87] 0.937 | [88] 0.96 | [89] 0.937 | [90] 0.934 | [91] 0.994 | [38] 0.993 | [92] 0.956 | [93] 0.905 | [94] 0.941 | [95] 0.876 | [96] 0.963 | [39] 1.07 | [97] 0.966 | [98] 0.957 | [99] 0.933 | [100] 0.957 | [101] 0.958

Nc1nc(SCc2ccc([N+](=O)[O-])cc2)c2ncn([C@@H]3O[C@H](CO)[C@H](O)C3O)c2n1 (stereo not given in full)
inactive: [1] 1.01 | [26] 1.02 | [27] 1 | [4] 0.994 | [28] 1 | locus YGR229C, strain SMI1, hits give low values 1.04 | [10] 0.995 | [18] 0.989 | [33] 0.996 | [35] 1 | [36] 1 | [20] 1.02 | [37] 0.998 | [24] 1
